Experimental data taken from PubChem BioAssay AID1159506 (National Center for Advancing Translational Sciences (NCATS), 2015).
Whole data set: some 59,000 sequences, median the read-out near -0.00055, cut for the lowest 2% near -2. Only a selection was taken, and the lowest values are over-represented in it overall.

Test: Identification of proteins required for the processing of the EWS-FLI1 nascent transcript;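 further: robust z of luciferase light less the median z of siRNAs with the same seed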
Details: TC32 Ewing sarcoma NR0B1-luc vs CMV-luc (EWS-FLI1 target promoter against control promoter), 48 h; screened at 20 nM (by protocol)
Method in brief: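 Parallel TC32-NR0B1-luc and TC32-CMV-luc reverse transfections with 20 nM siRNA in RPMI-1640/10% FBS, luciferase measured 48 h later. Seed-adjusted z-scores from normalized, z-score-MAD transformed data; AllStars negative and siGL4 controls on each plate.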

Row | Sequence | seed-corrected z-score
1 | UUCUCGAUCAAGAGCAUCC against SPEF2 | -12.2
2 | AUUCUCGUCAGUGAGCUCC against POLR2C | -0.262
3 | UGGAUUAGCAUGACAGACC against COPB1 | -2.98
4 | UUAUGUUUUCCUACUCCAC against TCEAL1 | -2.4
5 | UUUCUUAAUGGUGGUGCCC against SLC7A7 | -0.929
6 | UGUAAAUUUGCACCGAUGG against RPTOR | -12.1
7 | ACAGGGUUAAAAUUGUCCG against M6PR | -0.318
8 | UAAUUGUGACACUUGUUCC against TSLP | -1.67
9 | AAGUGGACUUGAGAUGUGG against PPP1R1A | -0.084
10 | AAAACGAUCAAAAUCUGUC against RPL14P1 | -3.16
11 | AAAGUUGGAAUACCGAGGU against C15orf61 | 0.00537
12 | UACAUGCUCCGCACAGUCC against NOTCH1 | -0.17
13 | UAUUCUUACUGAUCGUUUG against FLI1 | -6.54
14 | UUUGACGAAAUGGGAAUCC against OMD | -0.258
15 | UAAAGAUGCAGAUAAUAAC against NMUR1 | 0.231
16 | AUCUUUAUCAUUGGGCAGG against SCAF1 | -0.941
17 | UUCUGGUUCACCGUCUUCC against SLC13A2 | -1.96
18 | AUAUCAAUUGUUAUCUUGC against ANKRD30A | 0.895
19 | AAGUUGCUCAGAAACUUGG against WNT9B | -3.07
20 | UUUCCCAUCAGGGUUAAGC against OR2A12 | -0.365
21 | UAUCGAUUUGGGUCGUAGC against GNL1 | 0.128
22 | AUUGGUAGAACAAAGUUCC against PRELID3A | 0.478

Row | Sequence | seed-corrected z-score
23 | AUACGUAUCCCGGACGCAG against SLC25A47 | 2.25
24 | AAUGAGAAUAAAGUCUACC against OR51A4 | -2.31
25 | UUUGAAAUCAACAUAGAGG against LINC00574 | -0.00543
26 | UCAUCAUCCAAAGAUGUAC against C20orf196 | -1.47
27 | UGUAGUACGCUCUUGUUCU against GOLGA8EP | -0.41
28 | AAAGUCAGCACUUCGAUCC against MCTP1 | -2.38
29 | UUAUCUCCAGCUAUGCUGU against LOC440292 | 1.49
30 | AAGUUUAUGGACAAUUUCC against SMYD5 | 0.313
31 | UAUCUGAGAGUGAUCCUUC against LRRC47 | 1.55
32 | GAAUGUAGCAAAUGAGUCG against MT1H | 0.588
33 | UAAGAACCCACAGUAUUGA against FBLN2 | 0.31
34 | UUUGUAGCAGGUACAGGCC against EPPK1 | -0.0968
35 | UGUGAUGUUAGCAAUCUUC against TAS2R41 | -0.517
36 | UUUCGAGAAAUAAUACACC against RPA1 | -0.401
37 | AGUAGAAAGACCAUGCUUG against TUBB2A | 0.712
38 | UGAUUUAAUCUUGCCGCCC against PHLDB1 | 0.669
39 | UUUUUGGGUUGUGCGAUGG against CLDN8 | -0.531
40 | AAACCAAGUAGCUUGAUGU against LOC647275 | 0.229
41 | UGUCAUUUUUCUUCGGUUC against PWP2 | 0.885
42 | UUUCCGGAUCAGACCGUGC against RPS29 | 1.1
43 | AACUUGGUAGCGGCUUUGG against CDHR1 | -0.12
44 | UUCCCGUAAACUUUCUCGC against KLF13 | 0.162

Row | Sequence | seed-corrected z-score
45 | UGACUUGGCACAGUAUAUC against FAM83A | -0.413
46 | UAGAUGUCUGGAGCCCAUC against LYPD6 | -0.74
47 | UGACGUACAGGUUAGCAUC against ELAVL3 | 0.583
48 | UUCUUUCCAAACGCAAGAU against RPRML | -2.78
49 | UUUAUGCUGAGUCCCAUAG against APBB1IP | -2.98
50 | UACCAUAUUAUACACUUGC against STARD6 | -0.0986
51 | CAAGUUUUUAUUAUCCUGC against EPHA10 | -0.0524
52 | UAUCUUCGUACUCAUUUGG against TNFAIP6 | -2.49
53 | UUCAGGGCAUUUAAAGGGC against ZNF629 | -0.898
54 | UAAUCUUUUCAUGCAACUC against SNCA-AS1 | -2.06
55 | AUGGGUCAGAGAGGCAAGG against EXOSC5 | -2.07
56 | UUGUUCCUCAGGUCAAGUG against GAB2 | 1.13
57 | UUGCGAAUGAGGUUGUAGG against PIK3C2B | -0.721
58 | UUGGGAUAUAUUUAGCGGC against ITGB1BP2 | -2.58
59 | AAUGGUAAACUUGAUUUCA against TP53I11 | 0.091
60 | AUUCUCACCAUAAAGAGCA against LOC729722 | -2.33
61 | AAUCGCAUUGUUCAUGUCC against OR6K3 | -1.67
62 | CAGAUUCUGACGCUUUGUG against LIMD1-AS1 | -1.25
63 | AGUAGUCACACUGUUGUGC against NXNL2 | -4.17
64 | AUCCUUCUUGAAGUCGGCG against OAF | 2.26
65 | UGAGGUACUCGCUUUCCUG against TCTE1 | -0.587
66 | AACUGAUUAAAAUCAGAGG against PIGG | 0.269

Row | Sequence | seed-corrected z-score
67 | UUUCUUAUCUCUGUUGUUC against CRCP | 0.4
68 | UUGAUUUUCUCCUCCAUCC against JAKMIP1 | -0.126
69 | UUCUUUAUUCCUUGAGCUG against OR10A4 | -3.24
70 | AUAGCUGCGAACAAAGGCC against ZNF404 | -6.09
71 | UUACUUAGAGGAGAUACCA against IGFBP7 | -0.294
72 | GUCAGGUAGAAGACCACAC against MRGPRG | -2.24
73 | AAAGGUACUUUACCAGAUG against MTX2 | 0.416
74 | AUACUACUUACAACCGGGC against SON | 1.15
75 | AUCGUCUUGACUGUGGUCC against CEACAM1 | -0.766
76 | UUUCUGCACAGGAAUAUCG against CD37 | -3.03
77 | UCCGUCGUCAGAAAGAUGC against DGCR2 | 0.0908
78 | UUAGUUCCCAAGUACUAUC against CHD9 | 0.856
79 | UUUCUUACCAUAGUUGUCC against TCF7L1 | 0.0239
80 | UAACGUAUAGCUACAACUC against MED23 | 0.49
81 | UCAAUGCAAAGGAACACUC against ARFGAP3 | -0.0755
82 | UAUACGAUAAUGAAAUUCC against SPINK13 | 0.358
83 | UUUCGGCACUGCAAAGUCG against ATP10A | 0.235
84 | UCUUUGUUCCAUCAUGACC against NDUFAF7 | 0.211
85 | ACCGUUUAAACUGAGACCC against FILIP1 | 1.11
86 | UGAGUUGAAGGUCUGCCCG against MPND | -0.48
87 | UUUCGGUAGUAGGAUUUCC against RBAK | 0.44
88 | UAUAUGUCUUGAUUAUCCU against NMS | 0.309

Row | Sequence | seed-corrected z-score
89 | UUCUCGUUGAUCUUUUUGG against CPXCR1 | -0.131
90 | AUCGGUAAGAUCCUAAUGG against VPS13A | 0.281
91 | UCAUAGUCGAUCACCACUG against COL23A1 | -0.458
92 | ACUGGAACAAGAACCGUCC against PDIA5 | 0.508
93 | UAGGUAAUAAUUCACAAUG against CCL19 | -0.226
94 | UCUGGAGUUCUCAUUAGAC against IRF7 | 0.205
95 | UUUGCAGUCGCAAUAGUCA against PRKCSH | -0.0915
96 | UCAGUGGAAGGAAUCCUCA against OR13C8 | 1.06
97 | UCUUUGCAAAGGGUAUGCC against IL17RE | -2.02
98 | UGCCCAAAUAGAAUUCUGU against RPL35A | -0.216
99 | UACAGCAUCGUCUUCUACC against TMEM246 | 0.565
100 | ACAGUAUCCUCAGAUGUCC against SHROOM2 | 0.0618
101 | UAUUGACCACAAUCGAGGC against PIGX | 1.23
102 | AUAGGUGAGACGGAGGCUC against VASN | 0.00423
103 | AAUUUGCUAAAUCGUAUUC against CLLU1 | -0.521
104 | UUUUAUAGAGGGAUAUUCG against NPC2 | 1.05
105 | ACUGUUGUCACUGCGGUGG against GPR20 | -0.419
106 | UAAUAGUCAGGUUCCCUGU against OR6C2 | -0.02
107 | AUAGGGAUCUGAAAGUCCG against SYT4 | 0.582
108 | CAAUACUCCAGCAUCAGGC against OPA3 | -2.35
109 | AUAGGUGCGACUCUCAUCC against SYMPK | -2.35
110 | AAAGUAAUAGAAGUGUUUG against MOB3B | 0.429

Row | Sequence | seed-corrected z-score
111 | AAUGAGAUAAUGUUGGUCA against SNX29P1 | -1.77
112 | UUCCAUAUUACCGAGGUCC against ALCAM | 0.291
113 | UGUUUUGCCGUCGAGGUGC against LOC642620 | 0.782
114 | UGUCCAGAUAAGGAGACGC against PINLYP | -1.21
115 | UCUAAUUCCAUACUGAUUC against PRKCQ-AS1 | -0.219
116 | UGUUGACUCACUGUAGGCU against LOC729683 | 0.842
117 | UAAUAUCCGGUAAGAAUCC against DDB2 | -0.365
118 | UUUGUUAGUCAGGUAUUCC against CCDC121 | 2.03
119 | AAGUUCAUAAGAUUCCAUG against MGP | 0.212
120 | UUCAUAGCCUCUUCAAUGG against SPAG7 | -1.44
121 | UCGGUAUUCAAACCCUUCG against HIRA | 0.423
122 | UCUCCGUCCACAUUUGUUG against NTRK1 | 0.0167
123 | UCUGGUUUUAGUAUUCUUA against NBEAL1 | -0.389
124 | UGCUUAACCACAGAAGCUG against ADSL | -0.731
125 | UACUUGACGAUGUUGCGCG against ADGRL1 | -0.114
126 | UUUAGAGCGAGUGGUUAGC against PPHLN1 | 0.884
127 | UUCAGCUAUAAAGUAAAGC against IL18 | -13
128 | UAUUUAUCUAGGCACUUCU against CENPT | 0.523
129 | UCUCUUCAUACUUAUUAGC against TEX43 | -2.3
130 | UACUGGUCUAGGAGGUAUG against ERRFI1 | -0.314
131 | UUUGUUGAAGGUUUCACUG against ZMYND15 | 1.4
132 | AAGUGGAACACUCAAGUCC against ZNF471 | -1.03
